This is a sample that favours compounds with a hit; in the whole collection about 11% have one here.
HCV inh: qHTS Assay for Inhibitors of Hepatitis C Virus (HCV); Huh7.5.1 HCVcc-Cre infection, luciferase reporter, 44 h; Potency, µM (top dose mostly 41.8 µM), for the others: at the top dose activity change, negative = inhibition, actives largely listed as inhibitors; AID 651820, 2012; 340,000 tested, 3.4% active; also: % is scaled to controls: 0 for no effect and ±100 for the full control effect
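Compounds are dispensed onto cells plated 4 h earlier at 1,000 per well, with HCVcc-Cre virus (about 0.5 moi) added next. Following 44 h of culture, luminescent signal is measured for 15 sec after 15 min with substrate at room temperature.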
Pf growth 48h: Primary qHTS for delayed death inhibitors of the malarial parasite plastid, 48 hour incubation; P. falciparum luciferase growth in erythrocytes, 48 h; Potency, µM (highest dose often 28.7 µM), for inactives: at the top dose activity change, negative = inhibition, most hits filed as inhibitors; AID 504832, 2011; 310,000 tested, 5.9% active; also: % is scaled to controls: 0 for no effect and ±100 for the full control effect
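Erythrocytes infected with P. falciparum carrying an integrated firefly luciferase reporter (2% hematocrit, 0.1% parasitemia final) were exposed to compounds in RPMI 1640 with 0.5% Albumax at 37 C, 5% CO2. Growth inhibition was scored as reduced luminescence.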
Vaccinia mCherry: qHTS for Stage-Specific Inhibitors of Vaccinia Orthopoxvirus: mCherry Reporter Primary qHTS | Vaccinia virus mCherry reporter infection, fluorescence | Potency, µM (top dose mostly 36.5 µM), inactives show at the highest dose activity change, negative = inhibition, hits mostly inhibitors | 310,000 tested, 0.63% active | AID 720579, 2013; calls by dose curve; tested in A549 cells; also: % is scaled to controls: 0 for no effect and ±100 for the full control effect; nearly all actives have a fitted effect of over 35% in size
Pf growth 96h: Primary qHTS for delayed death inhibitors of the malarial parasite plastid, 96 hour incubation; P. falciparum luciferase reporter growth, 96 h; Potency, µM (doses to about 28.7 µM), inactives show top-dose activity change, negative = inhibition, hits mostly inhibitors; 320,000 tested, 6.9% active; also: % is scaled to controls: 0 for no effect and ±100 for the full control effect
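Compounds incubated with erythrocytes infected by luciferase-expressing P. falciparum (2% hematocrit, 0.05% parasitemia final) for 96 hours, 37 C in 5% CO2. Growth inhibition scored as decreased luciferase luminescence.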
Vaccinia Venus: qHTS for Stage-Specific Inhibitors of Vaccinia Orthopoxvirus: Venus Reporter Primary qHTS; Vaccinia virus Venus reporter expression, fluorescence; Potency, µM (titrated, usually from 36.5 µM), without a hit: top-dose activity change, negative = inhibition, usual class: inhibitors; 330,000 tested, 0.46% active; AID 720580, 2013; calls by dose curve; tested in A549 cells; also: % is scaled to controls: 0 for no effect and ±100 for the full control effect; nearly all actives have a fitted effect of over 30% in size
NS1 inh: qHTS Assay for Inhibitors of Influenza NS1 Protein Function; 270,000 tested, 0.4% active; Potency, µM (titrated, usually from 46.1 µM), inactives show at the highest dose activity, positive = more growth; AID 2326, 2010; calls by dose curve; also: actives are rising curves; nearly all actives have a fitted effect of over 50% in size
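Compounds were scored for reversing the slow growth caused by influenza A NS1 in S. cerevisiae, measured by optical density at 600 nm. Assay medium contained 2% galactose at pH 6.0; NS1-free yeast of the same strain were the positive control.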
An asterisk follows results filed as active; i = inactive; ? = inconclusive; nt = no result given; [ ] = dose if it differs, or a comment. Unless noted, calls follow the shape of the dose curve; as a rule, active = well fitted inhibition curve with a large enough effect; inconclusive = small, poorly fitted or top-dose-only effect, or another doubt; inactive = no such curve, though single readings can be large or run the other way. Potency is read from the fitted curve at half-maximal effect.

SMILES	HCV inh	Pf growth 48h	Vaccinia mCherry	Pf growth 96h	Vaccinia Venus	NS1 inh
CCC(C)[C@H]1COCCS(=O)(=O)N1Cc1ccc(Br)cc1 (stereo partly drawn)	12.1%	24.6%	-1.5%	?	-4.8%	-40.2%
O=C(CNC(=O)c1ccc([N+](=O)[O-])cc1)N/N=C\c1ccc(OC(=O)c2ccccc2)cc1	8.4%	?	-12.3%	nt	-2.4%	1.7%
COc1ccc(C(=O)NCC(O)COc2ccc(C(C)(C)C)cc2)cc1[N+](=O)[O-] (stereo not drawn)	?	-4.2%	nt	6.57µM*	nt	10.6%
CCOC(=O)C1=C(CN2CCCCC2)NC(=O)NC1c1ccc(OC)cc1 (stereo not drawn)	nt	nt	i	nt	-13.2%	nt
COc1ccc2c(=O)c3c(=O)n(Cc4ccco4)c(-c4ccccc4)nc3oc2c1	?	11.7µM*	nt	nt	nt	-65.2%
O=C(CCN1C(=O)/C(=C/c2ccc(Cl)cc2)SC1=S)Nc1ccc(C(=O)O)cc1	25.5%	3.3%	0.5%	-2.6%	-4.9%	-1.0%
CC(C(=O)Nc1cc(C(F)(F)F)ccc1N1CCOCC1)N1C(=O)C2CCCCC2C1=O (stereo not drawn)	5.9%	-8.5%	nt	23.2%	nt	nt
CCN1C(=O)[C@H]2[C@@H](c3ccc(-c4ccc(Cl)c(Cl)c4)cc3)N[C@@](Cc3ccccc3)(C(=O)OC)[C@H]2C1=O	?	?	i	?	-26.9%	nt
CCN1CCCC1CNS(=O)(=O)c1ccc(C(=O)Nc2ccccc2)cc1 (stereo not drawn)	-20.9%	?	nt	nt	1.6%	-4.9%
CCC1=C2CC[C@H]3C(=O)N(c4ccccc4)C(=O)[C@H]3[C@H]2[C@@]2(C)C(=NCc3ccccc3)OC(=O)N2C1=O	7.7%	?	-7.5%	?	-6.1%	-0.2%
COCCNC(=O)CN(C(=O)CCC(=O)Nc1ccccn1)c1ccccc1OC	9.8%	?	nt	?	nt	23.4%
COc1ccc(NC(=O)C2C3C=CC4(O3)C2C(=O)N(CCN2CCCCC2)C4C(=O)NC2CCCCC2)cc1 (stereo not drawn)	-2.8%	1.2%	3.9%	15.1%	6.5%	-8.7%
CCOC(=O)c1cccc(NS(=O)(=O)c2cc3c(cc2C)NC(=O)CO3)c1	nt	nt	-10.1%	nt	-5.4%	nt
COc1ccc(C)cc1S(=O)(=O)NCCC1=CCCCC1	35.5µM*	-12.9%	nt	nt	nt	-12.2%
CCOC(=O)c1nc(Nc2cc(Cl)ccc2OC)c2ccccc2n1	12.6µM*	4.4%	nt	0.0%	nt	-3.8%
CC(C)(C)c1nc(CN2CCCCC2)cc(CN2CCCCC2)c1O	-9.2%	9.28µM*	-5.8%	?	-24.2%	-6.1%
O=C(OCc1cccc(C(F)(F)F)c1)c1cc(S(=O)(=O)N2CCOCC2)ccc1F	10µM*	-29.6%	-9.6%	5.2%	-21.0%	nt
CN(C(=O)c1ccccc1C(=O)OCC(=O)c1ccc(F)cc1)c1ccccc1	-1.5%	8.28µM*	nt	?	nt	nt
CCOC(=O)c1cc2c(=O)n3ccccc3nc2n(CCCOC)c1=NC(C)=O	?	-12.6%	nt	10.4µM*	nt	-5.8%
C[C@H]1NC(=O)[C@@]2(C)[C@@H](c3ccccc3)[C@H]3COc4ccccc4[C@H]3N2C1=O	45.3%	18.0%	i	1.6%	-9.9%	nt
CSc1nc2c(c(=O)n1-c1ccc(F)cc1)SCC2	-23.0%	-21.6%	-8.1%	0.0%	-10.1%	-0.9%
COCC(C)n1c(SCC(=O)Nc2ccc3c(c2)OCCO3)nc2ccccc2c1=O (stereo not drawn)	24.7%	?	-3.9%	?	-9.0%	nt
O=C(NC1CCCCC1)C(c1ccc2ncccc2c1)N(Cc1ccc(F)cc1)C(=O)c1cccs1 (stereo not drawn)	?	8.28µM*	i	10.4µM*	-11.2%	18.3%
O=C(Nc1ccc(Oc2ccc(NC(=O)Nc3ccccc3Cl)cc2)cc1)Nc1ccccc1Cl	?	1.85µM*	-14.4%	1.47µM*	-15.9%	14.8%
COc1ccc(C(C)=O)cc1CSc1nnc(-c2ccncc2)o1	-29.7%	?	nt	4.15µM*	nt	-7.3%
SMILES	HCV inh	Pf growth 48h	Vaccinia mCherry	Pf growth 96h	Vaccinia Venus	NS1 inh
CCN1CCc2c(sc(N)c2C#N)C1	-1.9%	?	-1.1%	nt	7.6%	1.1%
O=C(NNS(=O)(=O)c1ccc(F)cc1)c1ccccc1F	3.8%	32.1%	nt	?	nt	4.8%
COC(=O)CSC(C)C(=O)Nc1nnc(C(C)C)s1 (stereo not drawn)	8.1%	0.0%	nt	14.4%	nt	nt
NC(=O)c1ccccc1NC(=O)/C=C/c1c(Cl)cccc1Cl	?	180.2%	nt	13.1µM*	nt	-0.1%
CCCc1cnc(NCCNCC(O)COc2ccc(Cl)c(Cl)c2)nc1 (stereo not drawn)	?	?	?	11.7µM*	-15.9%	7.8%
COc1ccc(-c2c(-c3cc(OC)cc(OC)c3)n(C)c3ccc(-c4ccc5c(c4)OCCO5)cc23)cc1	0.6%	nt	-8.0%	nt	-4.1%	nt
COc1ccc(-n2nc([N+](=O)[O-])c(=NCCc3ccc(OC)c(OC)c3)n2O)cc1	12.6µM*	6.4%	-22.8%	0.0%	-14.3%	-12.6%
CCS(=O)(=O)C1=NN2C(=N)/C(=C\c3ccc(OC(=O)c4ccco4)cc3)C(=O)N=C2S1	27.1%	-16.5%	nt	-21.5%	nt	-14.1%
Cc1ccc(/C=N/n2c(C3CCCCC3)n[nH]c2=S)s1	6.6%	?	-27.2%	2.08µM*	-24.6%	12.4%
CC(=O)Nc1cc(C(=O)N2CCN(C(=O)c3ccco3)CC2)cc2ncn(CCc3ccccn3)c12	nt	nt	-12.0%	nt	-2.2%	nt
Cc1ccc(C)c(OCCn2cc(/C=C(/C#N)C(=O)NCC3CCCO3)c3ccccc32)c1 (stereo not drawn)	-10.6%	2.08µM*	?	45.4%	-23.8%	10.1%
CC(C)NC(=O)C1(C)CCN1C(=O)Cc1ccc(-c2ccccc2)cc1 (stereo not drawn)	nt	nt	26.6%	nt	-13.0%	nt
CN(c1ccccc1)S(=O)(=O)c1cccc(NC(=O)CSc2nccc(=O)[nH]2)c1	5.4%	nt	i	nt	-2.3%	nt
CC1CCN(CCCn2c(=S)[nH]c3ccccc3c2=O)CC1	-5.7%	-2.9%	nt	94.0%	-8.5%	7.0%
O=C(c1cccs1)N1CCC(N2CCN(c3ccccc3)CC2)CC1	-5.6%	0.8%	-7.2%	3.29µM*	-0.2%	-3.6%[9.22 µM]
Cc1cc(OC(=O)c2ccc(C(C)(C)C)cc2)c([N+](=O)[O-])c(=O)[nH]1	-4.5%	-7.0%	nt	0.7%	nt	-55.2%
COc1ccc(NC(=O)CSc2nnc(-c3ccccc3C)n2N)cc1	14.0%	41.5%	nt	17.0%	nt	-1.7%
CCSC1=NN2CCS(=O)(=O)N=C2S1	3.7%	0.0%	11.0%	2.1%	0.0%	nt
Fc1ccc(-c2nnn(Cc3ccccc3Cl)n2)cc1	2µM*	28.8%	i	21.1%	-2.3%	-3.9%
Cn1c(SCc2nc3ccccc3c(=O)[nH]2)nc2ccccc21	-10.0%	11.4%	-6.7%	-11.7%	0.2%	-4.8%
CC1N(C)c2cc(NC(=O)c3cccs3)c(P(=O)(Nc3ccc([N+](=O)[O-])cc3)N3CCOCC3)cc2C1(C)C (stereo not drawn)	?	13.1µM*	-12.1%	?	-26.8%	13.8%
Cc1nnc(SCc2ccccc2Cl)c2cc3sccc3n12	nt	nt	-9.9%	nt	-0.9%	nt
CCn1cc(C(=O)NC2CCCCC2C)c(=O)c2ccc(C)nc21 (stereo not drawn)	-16.1%	1.3%	-8.7%	11.7µM*	-2.3%	-34.9%
Cc1cc2ccccn2c1C(=O)c1ccc(NN)c([N+](=O)[O-])c1	-20.6%	?	0.891µM*	?	?	nt
O=C(Nc1ccccc1C(=O)N1CCCCC1)c1cccs1	-3.6%	17.0%	nt	6.57µM*	nt	0.2%
CCc1ccc(NC(=O)N2CC=C(c3c[nH]c4ccccc34)CC2)cc1	nt	nt	-20.9%	nt	-20.3%	nt

Screening results (PubChem BioAssay)
